From PubChem
Only some compounds are listed: those with a hit (about 1.9% of all), similar ones and a draw of the others.
S1P3 antag – blocks the human S1P3 receptor; inhibition, % at 4.98 µM; 0.27% of 170,000 active; AID 485; CHO S1P3 NFAT-BLA reporter, FRET fluorescence, antagonist mode;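 active = inhibition above the plate cutoff, the mean inhibition of test wells on that plate plus 3 SD, cut at about 28% in these data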;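 also: cells challenged with S1P at its EC80 of 0.8 µM; blue over green emission ratio from cleaved BLA substrate after 4 h stimulation; 0% = S1P-stimulated wells and 100% = unstimulated DMSO-only wells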
S1P4 antagonist – antagonists of human S1P4 receptor | S1P4-expressing cells, antagonist mode, reporter read-out | inhibition, % at 4.98 µM | O95977 | 0.26% of 220,000 active; in the data active = inhibition above about 29%;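 also: 0% = wells stimulated with agonist and 100% = vehicle wells without agonist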
S1P4 ag – human S1P4 receptor agonism. S1P4-expressing cell line, agonist reporter assay. activation, % at 4.98 µM. 0.35% of 220,000 active; in the data active = activation above about 11%;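 also: 0% = DMSO vehicle and 100% = reference agonist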
EP2 modulator – modulators of human EP2 prostaglandin E2 receptor; P43116; EP2-expressing cells, cAMP HTRF FRET, PGE2 co-stimulation; induction, % at 25 µM; 0.83% of 260,000 active; AID 940;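 active = compounds whose cAMP rise, as percent of the full-agonist control response, exceeds 60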;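 also: rat C6 glioma line stably carrying human EP2 under a CMV promoter; the protocol text gives 20 µM as final concentration; 100% = response of wells given 1 µM PGE2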
Target sequence (P43116 whole entry, looked up): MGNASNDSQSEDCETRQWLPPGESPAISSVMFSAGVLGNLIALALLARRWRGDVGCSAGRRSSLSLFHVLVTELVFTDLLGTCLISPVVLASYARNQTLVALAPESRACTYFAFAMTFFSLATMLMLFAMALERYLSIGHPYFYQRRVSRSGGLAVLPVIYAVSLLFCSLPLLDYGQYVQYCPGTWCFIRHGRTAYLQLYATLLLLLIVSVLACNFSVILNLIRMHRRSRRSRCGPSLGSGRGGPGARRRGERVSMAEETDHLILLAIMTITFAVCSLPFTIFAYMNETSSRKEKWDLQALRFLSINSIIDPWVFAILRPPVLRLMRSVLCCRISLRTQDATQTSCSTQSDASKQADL
Pf gametocyte – kills late stage P. falciparum gametocytes; P. falciparum stage V gametocytes, ATP luminescence, 24 h; inhibition, % at 10.9 µM; 0.065% of 150,000 active; AID 743093;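 active = inhibition above the mean plus 3 SD of compounds within the control limits, set per campaign, cut at about 38% in these data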;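 also: 0% = DMSO wells and 100% = medium only without gametocytes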
PGE2 EP2 inh – inhibitors of human EP2 prostaglandin E2 receptor. C6 glioma cells expressing human EP2, cAMP TR-FRET; cells stimulated with saturating PGE2. 0.52% of 260,000 active. P43116. inhibition, % at 25 µM;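 active = percent inhibition above 40 after rounding to a whole number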;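 also: rat C6 glioma host cells with rolipram phosphodiesterase inhibitor present; the protocol text gives 20 µM as final concentration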
* = called active by the depositor; . = no result shown; ! = a repeat was not active.

SMILES | S1P3 antag | S1P4 antagonist | S1P4 ag | EP2 modulator | Pf gametocyte | PGE2 EP2 inh
Cc1ccc2nc3c(cc(C(=O)NCc4ccco4)c(=N)n3Cc3ccccc3)c(=O)n2c1 | . | . | . | 18 | . | 9
C(=C\c1ccccc1)/CN1CCN(C(c2ccccc2)c2ccccc2)CC1 | -2 | 2 | 0 | 25 | . | 16
CCOC(=O)c1c(-c2ccc(OCC)cc2)csc1NC(=O)CC | . | . | . | 67* | . | 7
CCc1nnc(NS(=O)(=O)c2ccc(NC(=S)NC(=O)/C=C/c3ccc(OC)cc3)cc2)s1 | -5 | -1 | 1 | -9 | -15 | 104*
O=C(Cc1c(F)cccc1Cl)NCc1ccc2c(c1)OCO2 | . | . | . | -7 | . | 5
Cc1cc(C)c2c(NCc3ccccn3)n[nH]c2n1 | . | . | . | 22 | . | 10
CC(C)COC(=O)c1cccc2c1-c1ccccc1/C2=N\O | . | -4 | -1 | 63* | . | .
COc1ccc(NC(=O)c2sccc2-n2cccc2)cc1 | 3 | -5 | 1 | 15 | -4 | 0
Cc1ccnc(Sc2nc3c(c(=O)[nH]c(=O)n3C)n2Cc2ccccc2Cl)n1 | . | . | . | -60 | . | 14
O=C(CSc1ncnc2scc(-c3ccccc3)c12)NCC1CCCO1 (stereo not drawn) | . | . | . | -49 | . | 9
Cc1ccc2nc(SCC(=O)Nc3c(C)[nH]c(=O)[nH]c3=O)c(C#N)cc2c1 | . | . | . | -23 | . | 5
c1ccc(C2Nc3ccccc3C3OCCCC23)cc1 (stereo not drawn) | . | . | . | . | 1 | .
C=CCNc1nc(Nc2ccc(OC)cc2)nc(OCC)n1 | . | -5 | -4 | 62*! | . | 19
CCn1c2c(c3cc(Br)ccc31)CCC/C2=N\O | -4 | -17 | 2 | 50 | -70 | 19
CCC(C)(C)n1nnnc1C(c1cc2cc(C)cc(C)c2[nH]c1=O)N1CCCC1 (stereo not drawn) | 5 | -1 | 1 | 13 | . | 12
CCC(C(=O)N1CCCC(c2c(S(C)(=O)=O)cnc3ncnn23)C1)c1ccccc1 (stereo not drawn) | . | . | . | 7 | . | .
Cn1c(=O)oc2cc(S(=O)(=O)NCCN3CCc4ccccc43)ccc21 | . | . | . | -58 | . | 5
Cc1ccc(NC(=O)c2cccs2)cc1NC(=O)c1cc2c(C)nn(-c3ccccc3)c2s1 | . | . | . | 70* | . | 13
Fc1ccc(-c2cc3nc4c(c(N5CCOCC5)n3n2)CCCC4)cc1 | 25 | 4 | 1 | 74*! | -63 | 8
CCCC(=O)Nc1cc(C)c(NC(=O)C(C)(C)C)cn1 | . | . | . | -16 | . | 14
COc1ccc2[nH]c(=O)c(C(c3nnnn3C(C)(C)C)N3CCN(c4ccc(F)cc4)CC3)cc2c1 (stereo not drawn) | . | . | . | -18 | . | 14
C=CCc1cc(C)ccc1OCCOCCC(C(=O)OCC)C(=O)OCC | 2 | 3 | 2 | 62* | -3 | 13
CC(=O)c1sc(-c2ccccc2)cc1NS(=O)(=O)c1ccc(C)cc1 | -6 | -5 | 1 | -9 | 27 | 74*
OC(CN1CCC(O)(c2ccc(C(F)(F)F)cc2)CC1)c1ccccc1 (stereo not drawn) | . | . | . | -37 | . | 8
CCCn1c(CN2CCC(NC(C)=O)(c3ccccc3F)CC2)nc2ccccc21 | . | . | . | -41 | . | 5
SMILES | S1P3 antag | S1P4 antagonist | S1P4 ag | EP2 modulator | Pf gametocyte | PGE2 EP2 inh
O=C(CN1CCC(c2nc3ccccc3s2)CC1)Nc1cccc2ccccc12 | . | . | . | -79 | . | 15
Cc1nc(-c2ccccc2)cc(=O)[nH]1 | -7 | -20 | 0 | 12 | . | 9
CC1Cc2ccccc2N1C(=O)Cn1c(=O)oc2cc(S(=O)(=O)N3CCCCC3)ccc21 (stereo not drawn) | 81* | -4 | -1 | -10 | . | 14
Cc1ccc(CN(CCCn2ccnc2)Cc2cccs2)s1 | . | . | . | 20 | . | 6
Cc1cnc(NC(=O)c2nn(C)cc2[N+](=O)[O-])s1 | -7 | 22 | -1 | -37 | -16 | 46*
CCn1c(=O)c(C(=O)NCCc2ccccc2)c(O)c2ccccc21 | 9 | -8 | 2 | 61* | . | 3
C/C(=N/NC(=O)c1cccs1)c1c(C)[nH]n(-c2nc3ccccc3s2)c1=O | -5 | -11 | 2 | 25 | 56* | 8
Cc1ccc(OCc2nnc(SCC(=O)c3ccccc3)n2-c2ccccc2)cc1 | . | -24 | 1 | 32 | 10 | 1
Cn1c(=O)c([N+](=O)[O-])c(Cl)c2ccccc21 | 5 | 11 | 3 | -33 | -2 | 95*
O=C(O)c1ccn2c(C(=O)c3ccc(Cl)cc3)c(-c3ccccc3)cc2c1 | -9 | -2 | -1 | 77* | 3 | 7
CC(=O)Nc1nc(-c2ccc([N+](=O)[O-])cc2)cs1 | -3 | -3 | -1 | -11 | 16 | 6
CN1CCCC[C@@H]1CCN1c2ccccc2Sc2ccc(S(C)=O)cc21 (stereo partly drawn) | . | . | . | 13 | . | 44*
COc1ccc2cc(C#N)c(SCC(=O)NC3CCCCC3C)nc2c1 (stereo not drawn) | . | . | . | 77* | . | 26
Cc1ccc(NC(=O)c2[nH]cnc2C(=O)NN)cc1 | 5 | 1 | -1 | 6 | 40* | 13
Cn1c(=O)c2[nH]c(COCc3nc4c([nH]3)c(=O)n(C)c(=O)n4C)nc2n(C)c1=O | . | . | . | 15 | . | 38
CO/N=C/c1ccc(Sc2ccccc2N)c([N+](=O)[O-])c1 | . | -10 | 0 | 0 | -10 | 19
CCN(CC)S(=O)(=O)c1ccc(Cl)c(NC(=O)COC(=O)c2cccn2C)c1 | -1 | -13 | 1 | -15 | 42* | 17
OCCN1CCN(CCCN2c3ccccc3Sc3ccc(Cl)cc32)CC1 | 7 | -16 | -1 | -37 | . | 17
Cc1ccccc1NC(=O)/C(=C/c1ccco1)c1ccccc1 | . | 16 | 3 | 38 | 19 | 9
Cc1sc2nc(SCC(=O)Nc3ccc4c(c3)OCO4)[nH]c(=O)c2c1C | . | . | . | -44 | . | 13
CC(C)(C)NC(=O)C12CCC(C)(c3nc4ccccc4nc31)C2(C)C (stereo not drawn) | . | 3 | 0 | 64* | -11 | 4
COC(=O)c1cc(C#N)c(SCc2ccccc2)nc1C | . | 3 | 1 | 56 | -5 | 8
Cc1nn(-c2ccc(S(=O)(=O)O)cc2)c(O)c1N=Nc1ccc(-c2ccc(N=Nc3ccc4c(S(=O)(=O)O)cc(S(=O)(=O)O)c(N)c4c3O)c(O)c2)cc1O.[Cu].[Cu] | . | . | . | 21 | . | 54*
O=C(Nc1ccc2nn(-c3ccccc3)nc2c1)c1cccnc1 | 26 | -1 | 1 | -13 | -19 | 40*
Cc1ccc(Cl)cc1N(C(=O)c1csnn1)C(C(=O)NC(C)(C)C)c1cccs1 (stereo not drawn) | . | . | . | 4 | . | 6
O=C(Nc1cccc(-c2cn3ccccc3n2)c1)c1cccc(Cl)c1 | . | -17 | -1 | -14 | -11 | 61*
Cc1noc(C)c1C(=O)Nc1nnc(-c2ccccc2)s1 | -6 | 102* | -1 | -15 | . | 25
CN(C)c1ccc(-c2nnc(-c3cccs3)o2)cc1 | -21 | -15 | 1 | 14 | 0 | 11
COc1cc(OC)cc(-c2cc3nc(C)c(CCC(=O)NCc4ccccc4)c(C)n3n2)c1 | 3 | -3 | -1 | -71 | 39* | 3
